# Test results from PMC7862700, “An all-to-all approach to the identification of sequence-specific readers for epigenetic DNA modifications on cytosine”.
# Experiments:
# Assay in all cases: DAPPL (digital affinity profiling via proximity ligation, sequencing); 10 mM Tris-HCl pH 7.5, 50 mM NaCl, 1 mM DTT, 4% glycerol, room temperature, 30 min; GST-TFs on glutathione beads, 16-mer random dsDNA library, 0.1% formaldehyde crosslink after washing; high values mean tight binding
# FEV = biological target: T1, FEV (Homo sapiens, UniProt Q99581 1-238); conditions: protein: recombinant; tags: N-terminal GST; dsDNA, one strand shown
# T1 sequence: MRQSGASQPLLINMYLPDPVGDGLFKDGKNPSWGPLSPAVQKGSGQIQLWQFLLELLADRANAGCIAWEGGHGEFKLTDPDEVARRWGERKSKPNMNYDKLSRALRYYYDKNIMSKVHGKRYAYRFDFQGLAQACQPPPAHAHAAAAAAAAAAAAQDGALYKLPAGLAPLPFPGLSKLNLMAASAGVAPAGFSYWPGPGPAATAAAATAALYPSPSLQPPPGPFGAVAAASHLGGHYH
# How it was run: (§1)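 Sequencing on an Illumina NextSeq500 followed washing, crosslinking with 0.1% formaldehyde, proximity ligation (BsaI/T4 ligase, 1 h, 37 °C) and PCR amplification of pools that had been incubated for 30 min at room temperature with 200 nmole of a random double-stranded 16-mer DNA library in Tris/NaCl/DTT/glycerol buffer. Each pool held DNA-barcoded human transcription factors, expressed in yeast as GST fusions and captured on glutathione beads, plus a tag-only sample. Binding signal is a hexamer's read frequency for a factor divided by its frequency in the tag-only sample.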
# ETV5 = ETV5 (Homo sapiens, UniProt P41161 1-510); conditions: protein: recombinant; tags: N-terminal GST; dsDNA, one strand shown
# ETV5, sequence (P41161 whole entry): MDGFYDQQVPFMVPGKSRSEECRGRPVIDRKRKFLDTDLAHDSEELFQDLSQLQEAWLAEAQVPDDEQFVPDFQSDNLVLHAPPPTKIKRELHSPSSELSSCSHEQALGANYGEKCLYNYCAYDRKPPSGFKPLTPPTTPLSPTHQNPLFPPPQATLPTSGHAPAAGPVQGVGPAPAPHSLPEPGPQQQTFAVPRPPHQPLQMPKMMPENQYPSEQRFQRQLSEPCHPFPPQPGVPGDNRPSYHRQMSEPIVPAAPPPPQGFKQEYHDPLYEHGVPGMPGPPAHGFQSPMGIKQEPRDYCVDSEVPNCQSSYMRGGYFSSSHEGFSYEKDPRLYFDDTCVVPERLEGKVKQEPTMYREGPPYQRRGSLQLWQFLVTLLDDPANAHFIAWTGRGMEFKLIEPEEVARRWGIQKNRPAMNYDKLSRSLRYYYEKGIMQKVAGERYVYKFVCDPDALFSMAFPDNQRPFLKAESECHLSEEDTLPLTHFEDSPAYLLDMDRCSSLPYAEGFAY
# How it was run: as §1
# HSF1 = HSF1 (Homo sapiens, UniProt Q00613 1-529); conditions: protein: recombinant; tags: N-terminal GST; chain copies: 3; dsDNA, one strand shown
# HSF1, sequence (Q00613 whole entry): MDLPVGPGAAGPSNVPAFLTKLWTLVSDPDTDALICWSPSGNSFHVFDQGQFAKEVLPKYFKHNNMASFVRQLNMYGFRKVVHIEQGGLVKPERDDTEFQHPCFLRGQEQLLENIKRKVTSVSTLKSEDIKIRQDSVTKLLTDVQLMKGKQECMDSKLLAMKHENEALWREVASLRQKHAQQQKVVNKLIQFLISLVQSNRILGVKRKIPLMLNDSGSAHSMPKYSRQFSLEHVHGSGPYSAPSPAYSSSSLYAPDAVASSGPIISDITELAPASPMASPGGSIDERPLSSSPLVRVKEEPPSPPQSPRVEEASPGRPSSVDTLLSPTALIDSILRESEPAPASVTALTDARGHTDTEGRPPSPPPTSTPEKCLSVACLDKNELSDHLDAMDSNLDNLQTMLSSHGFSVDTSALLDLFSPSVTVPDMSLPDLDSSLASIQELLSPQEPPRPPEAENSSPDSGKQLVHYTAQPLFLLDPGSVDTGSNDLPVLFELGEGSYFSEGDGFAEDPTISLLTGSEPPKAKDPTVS
# How it was run: as §1
# SPIC = biological target: T2, SPIC (Homo sapiens, UniProt Q8N5J4 1-248); conditions: protein: recombinant; tags: N-terminal GST; dsDNA, one strand shown
# T2 sequence: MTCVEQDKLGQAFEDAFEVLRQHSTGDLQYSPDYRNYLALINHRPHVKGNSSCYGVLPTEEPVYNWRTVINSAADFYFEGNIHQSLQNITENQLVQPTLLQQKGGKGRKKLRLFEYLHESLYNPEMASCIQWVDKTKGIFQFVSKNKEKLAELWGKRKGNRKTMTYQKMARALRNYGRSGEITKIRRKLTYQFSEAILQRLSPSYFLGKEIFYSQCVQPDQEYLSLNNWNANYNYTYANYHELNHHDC
# How it was run: as §1
# ELF4 = ELF4 (Homo sapiens, UniProt Q99607 1-663); conditions: protein: recombinant; tags: N-terminal GST; dsDNA, one strand shown
# ELF4, sequence (Q99607 whole entry): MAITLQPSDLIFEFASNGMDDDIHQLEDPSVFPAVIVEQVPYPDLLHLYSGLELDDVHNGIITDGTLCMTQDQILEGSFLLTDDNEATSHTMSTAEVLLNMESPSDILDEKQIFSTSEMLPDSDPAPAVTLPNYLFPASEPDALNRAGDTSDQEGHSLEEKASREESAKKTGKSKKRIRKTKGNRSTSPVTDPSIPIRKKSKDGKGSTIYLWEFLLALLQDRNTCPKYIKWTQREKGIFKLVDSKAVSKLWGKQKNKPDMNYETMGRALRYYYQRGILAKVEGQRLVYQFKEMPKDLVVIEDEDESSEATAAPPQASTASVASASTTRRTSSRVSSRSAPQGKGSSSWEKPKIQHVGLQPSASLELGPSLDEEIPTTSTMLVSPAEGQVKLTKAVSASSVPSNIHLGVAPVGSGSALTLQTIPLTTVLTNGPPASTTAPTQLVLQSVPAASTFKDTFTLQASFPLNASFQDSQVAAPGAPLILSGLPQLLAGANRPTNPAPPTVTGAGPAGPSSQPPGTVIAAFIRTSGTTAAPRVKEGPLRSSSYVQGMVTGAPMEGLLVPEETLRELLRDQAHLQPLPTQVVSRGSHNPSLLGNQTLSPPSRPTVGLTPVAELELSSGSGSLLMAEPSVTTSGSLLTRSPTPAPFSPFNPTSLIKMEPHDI
# How it was run: as §1
# ELK4 = biological target: T3, ELK4 (Homo sapiens, UniProt P28324-2 1-405); conditions: protein: recombinant; tags: N-terminal GST; dsDNA, one strand shown
# T3 sequence: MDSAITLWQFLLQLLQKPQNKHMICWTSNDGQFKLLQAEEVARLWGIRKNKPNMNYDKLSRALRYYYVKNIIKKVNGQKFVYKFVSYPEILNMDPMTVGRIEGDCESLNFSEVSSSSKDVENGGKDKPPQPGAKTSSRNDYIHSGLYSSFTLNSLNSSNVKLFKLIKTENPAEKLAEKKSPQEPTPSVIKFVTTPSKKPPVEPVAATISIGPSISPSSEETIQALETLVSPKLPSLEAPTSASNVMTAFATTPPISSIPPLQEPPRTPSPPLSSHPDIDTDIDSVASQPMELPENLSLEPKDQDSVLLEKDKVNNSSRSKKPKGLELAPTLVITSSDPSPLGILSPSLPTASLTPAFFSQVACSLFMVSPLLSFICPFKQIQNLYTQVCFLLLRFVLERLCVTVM
# How it was run: as §1
# ETV2 = biological target: T4, ETV2 (Homo sapiens, UniProt O00321 1-342); conditions: protein: recombinant; tags: N-terminal GST; dsDNA, one strand shown
# T4 sequence: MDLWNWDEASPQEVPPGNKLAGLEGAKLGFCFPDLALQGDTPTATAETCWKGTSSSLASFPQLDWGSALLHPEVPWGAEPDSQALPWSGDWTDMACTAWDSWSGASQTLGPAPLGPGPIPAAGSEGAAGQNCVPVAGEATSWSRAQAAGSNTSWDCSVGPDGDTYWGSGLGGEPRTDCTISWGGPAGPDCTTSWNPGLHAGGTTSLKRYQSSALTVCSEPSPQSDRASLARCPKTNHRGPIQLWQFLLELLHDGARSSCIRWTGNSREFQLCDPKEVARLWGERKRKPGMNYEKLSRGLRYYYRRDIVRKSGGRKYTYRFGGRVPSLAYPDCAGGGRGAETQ
# How it was run: as §1
# ELF3 = biological target: T5, ELF3 (Homo sapiens, UniProt P78545 1-371); conditions: protein: recombinant; tags: N-terminal GST; dsDNA, one strand shown
# T5 sequence: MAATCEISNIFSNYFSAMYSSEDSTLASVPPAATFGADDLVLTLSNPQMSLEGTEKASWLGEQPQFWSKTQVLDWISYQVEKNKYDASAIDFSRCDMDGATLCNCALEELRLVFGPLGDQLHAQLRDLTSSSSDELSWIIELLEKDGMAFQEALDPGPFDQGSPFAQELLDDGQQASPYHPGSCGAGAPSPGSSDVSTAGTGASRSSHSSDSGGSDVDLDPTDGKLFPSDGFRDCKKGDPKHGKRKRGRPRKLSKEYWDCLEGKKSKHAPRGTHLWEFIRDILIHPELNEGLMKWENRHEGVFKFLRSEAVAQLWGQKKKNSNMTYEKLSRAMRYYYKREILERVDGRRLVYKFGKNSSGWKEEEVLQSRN
# How it was run: as §1
# CRX = CRX (Homo sapiens, UniProt O43186 1-299); conditions: protein: recombinant; tags: N-terminal GST; dsDNA, one strand shown
# CRX, sequence (O43186 whole entry): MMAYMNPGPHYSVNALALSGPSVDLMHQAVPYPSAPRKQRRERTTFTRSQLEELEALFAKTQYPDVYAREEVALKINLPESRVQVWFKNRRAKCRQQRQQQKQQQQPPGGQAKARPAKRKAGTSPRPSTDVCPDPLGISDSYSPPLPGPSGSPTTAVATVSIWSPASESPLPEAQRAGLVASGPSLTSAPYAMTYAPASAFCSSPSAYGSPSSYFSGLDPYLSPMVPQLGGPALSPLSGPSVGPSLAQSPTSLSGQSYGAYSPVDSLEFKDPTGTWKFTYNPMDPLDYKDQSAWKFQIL
# How it was run: as §1
# ETV1 = ETV1 (Homo sapiens, UniProt P50549 1-477); conditions: protein: recombinant; tags: N-terminal GST; dsDNA, one strand shown
# ETV1, sequence (P50549 whole entry): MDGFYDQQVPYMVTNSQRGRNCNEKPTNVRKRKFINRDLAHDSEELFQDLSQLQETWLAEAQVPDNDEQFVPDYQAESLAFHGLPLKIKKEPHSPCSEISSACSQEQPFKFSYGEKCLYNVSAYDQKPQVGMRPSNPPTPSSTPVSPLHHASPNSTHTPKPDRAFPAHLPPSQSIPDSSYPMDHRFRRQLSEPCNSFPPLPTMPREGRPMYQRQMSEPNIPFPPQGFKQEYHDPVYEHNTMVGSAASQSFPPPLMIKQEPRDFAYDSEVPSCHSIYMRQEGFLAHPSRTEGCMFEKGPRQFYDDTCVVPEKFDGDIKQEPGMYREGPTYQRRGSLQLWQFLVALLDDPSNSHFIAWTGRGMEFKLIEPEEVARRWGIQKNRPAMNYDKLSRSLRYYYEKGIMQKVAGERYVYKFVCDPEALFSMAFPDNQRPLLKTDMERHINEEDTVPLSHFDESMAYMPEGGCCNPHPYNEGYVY
# How it was run: as §1
# ERF = biological target: T6, ERF (Homo sapiens, UniProt P50548 1-548); conditions: protein: recombinant; tags: N-terminal GST; dsDNA, one strand shown
# T6 sequence: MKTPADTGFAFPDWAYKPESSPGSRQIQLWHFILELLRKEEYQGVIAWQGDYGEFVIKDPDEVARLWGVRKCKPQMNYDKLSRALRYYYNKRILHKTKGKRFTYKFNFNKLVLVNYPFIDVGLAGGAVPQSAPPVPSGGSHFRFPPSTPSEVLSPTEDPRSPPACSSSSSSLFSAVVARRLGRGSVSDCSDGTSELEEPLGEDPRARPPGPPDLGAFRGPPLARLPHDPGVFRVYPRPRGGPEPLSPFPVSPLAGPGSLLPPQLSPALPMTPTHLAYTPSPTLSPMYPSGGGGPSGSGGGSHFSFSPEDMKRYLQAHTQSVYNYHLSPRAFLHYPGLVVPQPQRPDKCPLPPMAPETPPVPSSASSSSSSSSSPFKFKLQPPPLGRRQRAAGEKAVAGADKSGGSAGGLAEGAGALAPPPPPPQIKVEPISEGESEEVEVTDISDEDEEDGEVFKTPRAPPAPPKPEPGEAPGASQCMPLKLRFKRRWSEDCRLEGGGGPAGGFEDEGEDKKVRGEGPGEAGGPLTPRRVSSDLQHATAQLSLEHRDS
# How it was run: as §1
# ETV3L = biological target: T7, ETV3L (Homo sapiens, UniProt Q6ZN32 1-361); conditions: protein: recombinant; tags: N-terminal GST; dsDNA, one strand shown
# T7 sequence: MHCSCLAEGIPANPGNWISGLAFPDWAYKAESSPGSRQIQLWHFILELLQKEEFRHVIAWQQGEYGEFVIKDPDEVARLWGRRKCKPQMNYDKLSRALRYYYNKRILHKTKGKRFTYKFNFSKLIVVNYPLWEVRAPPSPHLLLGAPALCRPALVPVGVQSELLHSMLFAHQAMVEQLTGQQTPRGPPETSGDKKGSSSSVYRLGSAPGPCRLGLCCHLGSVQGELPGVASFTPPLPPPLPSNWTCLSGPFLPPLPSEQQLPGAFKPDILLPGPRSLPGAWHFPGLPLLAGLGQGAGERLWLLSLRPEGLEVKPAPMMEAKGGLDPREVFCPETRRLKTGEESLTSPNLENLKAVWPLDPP
# How it was run: as §1
# ETS2 = biological target: T8, ETS2 (Homo sapiens, UniProt P15036 1-469); conditions: protein: recombinant; tags: N-terminal GST; dsDNA, one strand shown
# T8 sequence: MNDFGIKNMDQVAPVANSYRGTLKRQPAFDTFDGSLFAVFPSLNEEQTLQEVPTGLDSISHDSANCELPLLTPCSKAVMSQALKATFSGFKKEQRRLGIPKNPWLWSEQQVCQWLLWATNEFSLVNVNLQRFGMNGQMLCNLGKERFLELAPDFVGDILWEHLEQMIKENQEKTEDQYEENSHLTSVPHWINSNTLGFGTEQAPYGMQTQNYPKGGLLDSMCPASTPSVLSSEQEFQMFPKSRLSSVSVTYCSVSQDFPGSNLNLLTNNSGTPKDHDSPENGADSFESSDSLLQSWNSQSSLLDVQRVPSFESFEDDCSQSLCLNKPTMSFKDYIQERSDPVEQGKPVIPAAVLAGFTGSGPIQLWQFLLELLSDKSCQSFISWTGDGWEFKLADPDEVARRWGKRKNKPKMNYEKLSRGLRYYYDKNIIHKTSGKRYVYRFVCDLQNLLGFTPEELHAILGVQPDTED
# How it was run: as §1
# SPDEF = biological target: T9, SPDEF (Homo sapiens, UniProt O95238 1-335); conditions: protein: recombinant; tags: N-terminal GST; dsDNA, one strand shown
# T9 sequence: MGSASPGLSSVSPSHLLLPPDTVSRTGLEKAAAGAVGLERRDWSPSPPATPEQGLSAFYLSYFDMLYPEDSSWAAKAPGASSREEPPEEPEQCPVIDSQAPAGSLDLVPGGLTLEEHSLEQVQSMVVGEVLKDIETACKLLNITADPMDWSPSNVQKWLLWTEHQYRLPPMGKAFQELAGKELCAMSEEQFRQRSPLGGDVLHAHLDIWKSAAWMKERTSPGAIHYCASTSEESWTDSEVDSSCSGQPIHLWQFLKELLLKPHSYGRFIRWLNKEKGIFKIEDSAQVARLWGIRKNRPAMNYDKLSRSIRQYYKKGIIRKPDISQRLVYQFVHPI
# How it was run: as §1
# ETV7 = biological target: T10, ETV7 (Homo sapiens, UniProt Q9Y603 1-341); conditions: protein: recombinant; tags: N-terminal GST; dsDNA, one strand shown
# T10 sequence: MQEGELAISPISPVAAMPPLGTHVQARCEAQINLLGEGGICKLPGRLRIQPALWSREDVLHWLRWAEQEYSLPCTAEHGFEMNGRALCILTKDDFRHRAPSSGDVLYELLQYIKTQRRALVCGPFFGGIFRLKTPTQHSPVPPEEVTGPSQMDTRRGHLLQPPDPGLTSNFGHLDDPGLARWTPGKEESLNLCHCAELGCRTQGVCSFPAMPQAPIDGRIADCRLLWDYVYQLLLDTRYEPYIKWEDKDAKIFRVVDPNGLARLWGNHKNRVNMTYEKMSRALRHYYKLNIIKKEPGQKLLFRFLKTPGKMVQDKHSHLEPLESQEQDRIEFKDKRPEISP
# How it was run: as §1
# ELF5 = biological target: T11, ELF5 (Homo sapiens, UniProt Q9UKW6-2 1-255); conditions: protein: recombinant; tags: N-terminal GST; dsDNA, one strand shown
# T11 sequence: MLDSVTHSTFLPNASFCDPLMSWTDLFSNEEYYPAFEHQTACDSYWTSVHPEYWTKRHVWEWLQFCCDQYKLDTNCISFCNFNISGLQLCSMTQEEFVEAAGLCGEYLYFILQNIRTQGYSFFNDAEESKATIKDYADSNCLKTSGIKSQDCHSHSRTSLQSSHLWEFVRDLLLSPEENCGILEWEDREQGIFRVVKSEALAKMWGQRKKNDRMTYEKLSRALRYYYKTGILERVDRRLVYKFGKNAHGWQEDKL
# How it was run: as §1
# ETV3 = biological target: T12, ETV3 (Homo sapiens, UniProt P41162-2 1-143); conditions: protein: recombinant; tags: N-terminal GST; dsDNA, one strand shown
# T12 sequence: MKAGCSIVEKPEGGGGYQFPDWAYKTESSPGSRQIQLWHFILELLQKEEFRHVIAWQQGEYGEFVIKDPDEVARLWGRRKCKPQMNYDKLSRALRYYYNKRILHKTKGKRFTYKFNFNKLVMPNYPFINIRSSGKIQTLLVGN
# How it was run: as §1
# ETV6 = ETV6 (Homo sapiens, UniProt P41212 1-452); conditions: protein: recombinant; tags: N-terminal GST; dsDNA, one strand shown
# ETV6, sequence (P41212 whole entry): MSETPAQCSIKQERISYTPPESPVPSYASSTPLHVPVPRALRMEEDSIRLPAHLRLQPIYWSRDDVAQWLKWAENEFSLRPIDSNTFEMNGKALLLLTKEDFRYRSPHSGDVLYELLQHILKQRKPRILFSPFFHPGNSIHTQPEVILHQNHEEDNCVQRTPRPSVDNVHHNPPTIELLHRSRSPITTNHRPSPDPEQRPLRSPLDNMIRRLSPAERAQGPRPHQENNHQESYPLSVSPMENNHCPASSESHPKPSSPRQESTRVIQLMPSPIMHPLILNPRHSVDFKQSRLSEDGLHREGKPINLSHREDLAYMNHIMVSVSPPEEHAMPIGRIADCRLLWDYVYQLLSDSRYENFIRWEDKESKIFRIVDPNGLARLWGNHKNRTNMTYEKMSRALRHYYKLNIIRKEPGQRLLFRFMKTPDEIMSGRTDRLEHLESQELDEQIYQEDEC
# How it was run: as §1
sequence,measurement,setting,value
CCGATC,binding signal,FEV,"1.24 fold enrichment (6-mer frequency, TF over GST control)"
same,binding signal,ETV5,"1.25 fold enrichment (6-mer frequency, TF over GST control)"
same,binding signal,HSF1,"1.23 fold enrichment (6-mer frequency, TF over GST control)"
same,binding signal,SPIC,"1.27 fold enrichment (6-mer frequency, TF over GST control)"
same,binding signal,ELF4,"1.2 fold enrichment (6-mer frequency, TF over GST control)"
same,binding signal,ELK4,"1.13 fold enrichment (6-mer frequency, TF over GST control)"
same,binding signal,ETV2,"1.19 fold enrichment (6-mer frequency, TF over GST control)"
same,binding signal,ELF3,"1.4 fold enrichment (6-mer frequency, TF over GST control)"
same,binding signal,CRX,"1.36 fold enrichment (6-mer frequency, TF over GST control)"
same,binding signal,ETV1,"1.12 fold enrichment (6-mer frequency, TF over GST control)"
same,binding signal,ERF,"1.17 fold enrichment (6-mer frequency, TF over GST control)"
same,binding signal,ETV3L,"1.13 fold enrichment (6-mer frequency, TF over GST control)"
same,binding signal,ETS2,"1.18 fold enrichment (6-mer frequency, TF over GST control)"
same,binding signal,SPDEF,"1.22 fold enrichment (6-mer frequency, TF over GST control)"
same,binding signal,ETV7,"1.31 fold enrichment (6-mer frequency, TF over GST control)"
same,binding signal,ELF5,"1.1 fold enrichment (6-mer frequency, TF over GST control)"
same,binding signal,ETV3,"1.25 fold enrichment (6-mer frequency, TF over GST control)"
same,binding signal,ETV6,"1.17 fold enrichment (6-mer frequency, TF over GST control)"
